# From PubChem
# PfHsp40 rescue = compounds rescuing yeast from Plasmodium falciparum HSP40 toxicity; S. cerevisiae expressing PfHsp40, growth rescue, ATP luminescence; growth rescue, % at 12.5 µM; 340,000 compounds, 0.68% hits; in the data active means growth rescue above about 28%, passing the limit was not always enough; inconclusive means no clear call, values can overlap the other calls;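 further: yeast W303a lacking pdr1 and pdr3 grown in galactose medium; growth measured after three days at 30 °C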
# GDH-TPI counter = inhibits GDH-TPI coupling enzymes, artifact for Mtb FBA screen. GDH-TPI coupled enzyme counterscreen, NADH absorbance. 360,000 compounds, 1.2% hits. inhibition, % at 4.8 µM; in the data active means inhibition above about 30%;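 further: 0% = DMSO wells and 100% = wells lacking the enzyme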
# Mtb FBA inh = Mtb fructose-bisphosphate aldolase inhibition; purified M. tuberculosis FBA, fluorescence read-out; P9WQA3; inhibition, % at 1 µM; 360,000 compounds, 2.3% hits; in the data active means inhibition above about 27%;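 further: 0% = vehicle and 100% = reference inhibitor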
# Target sequence (P9WQA3 whole entry, looked up): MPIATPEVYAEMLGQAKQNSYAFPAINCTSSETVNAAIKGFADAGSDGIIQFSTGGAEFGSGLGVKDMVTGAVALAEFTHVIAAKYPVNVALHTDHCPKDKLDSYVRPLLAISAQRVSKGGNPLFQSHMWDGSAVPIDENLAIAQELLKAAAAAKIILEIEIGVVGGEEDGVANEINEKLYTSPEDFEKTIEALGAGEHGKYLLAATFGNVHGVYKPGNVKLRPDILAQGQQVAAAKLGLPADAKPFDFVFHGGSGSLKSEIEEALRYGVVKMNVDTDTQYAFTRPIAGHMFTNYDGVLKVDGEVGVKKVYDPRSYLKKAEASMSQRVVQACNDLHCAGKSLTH
# PrPC surface inh = cell surface PrPC inhibition, primary TR-FRET screen. P04156. AID 720596. inhibition, % at 13.8 µM. TR-FRET read-out. 370,000 compounds, 0.43% hits; in the data active means inhibition above about 24%; further: 0% = median of the test wells and 100% = reference compound wells
# PrP 5UTR inh = suppresses PrP 5' UTR mRNA reporter expression. 340,000 compounds, 0.35% hits. inhibition, % (no concentration beside the values). cell-based PrP 5' UTR mRNA reporter, plate reader; in the data active means inhibition above about 52%; further: 0 = median of the neutral control wells
# BJeLR viability = BJeLR cell viability loss | BJeLR (HRASV12) viability, CellTiter-Glo ATP luminescence, 48 h | inhibition, % (concentration not given with the values) | 300,000 compounds, 0.17% hits | AID 1554; in the data active means inhibition above about 50%; inconclusive means no clear call, values can overlap the other calls
# * hit, by the source's call; ? = inconclusive; . = no result given; + = active, no number. Most compounds without a hit are left out; they make up all but 4.5% or so of the library.
SMILES,PfHsp40 rescue,GDH-TPI counter,Mtb FBA inh,PrPC surface inh,PrP 5UTR inh,BJeLR viability
COc1ccc(/C=C(/NC(=O)c2cccc([N+](=O)[O-])c2)C(=O)O)cc1OC,1,7,3,-13,-12,3
CCN1CCN(c2ncc(C(=O)Nc3ccccc3C(=O)OC)c3ccccc23)CC1,0,31*,9,-7,-1,7
CCCNC(=O)C1(C)CCCN(C(=O)c2cc(C)nn2C(C)(C)C)C1 (stereo unspecified),.,0,-1,-4,.,.
CN(C)CC1(C)Cc2ccsc2C1O (stereo unspecified),0,0,0,4,-14,.
O=C(O)c1ccc(N/N=C/c2ccc(-c3cccc(Cl)c3)o2)cc1,0,46*,19,16,-136,18
COc1cc(OC)cc(N2C(=O)CC(N3CCC(C(=O)N4CCCCC4)CC3)C2=O)c1 (stereo unspecified),67*,2,-1,-5,-3,0
COCC(=O)N/N=C(\C)CC(=O)Nc1ccccc1C(N)=O,-1,8,55*,6,-5,-9
Cc1cc(C(=O)Nc2ccccc2N2CCCCC2)no1,2,6,5,-1,-6,4
COC(=O)[C@H](Cc1ccccc1)N1Cc2ccccc2Oc2cc(Br)ccc2S1(=O)=O,.,.,.,3,.,.
COC(=O)C1CN(C2CC2)CCS(=O)(=O)N1Cc1cn(Cc2ccc(C)cc2)nn1 (stereo unspecified),.,.,.,6,.,.
O=C(NCc1ccccc1)c1c(Cl)nc(Cl)c(Cl)c1Cl,-1,5,-1,-2,-5,70*
CC(C)(C)OC(=O)N/N=C\C=C\c1ccc2c(c1)OCO2,-1,26,-1,10,-48,-11
O=c1[nH]c(Nc2ccc(F)cc2)cc2ccccc12,-1,1,-2,6,-23,-2
O=C(NCCCN1CCOCC1)c1cc(-c2ccc3c(c2)OCO3)nc2ccccc12,2,25,1,-6,1,1
C[C@@H]1[C@@H](O)C[C@@]2(C[C@H](O)c3cc(F)ccc3O2)O[C@H]1c1ccccc1Cl,.,.,.,6,.,.
Cc1cc(=O)oc2c3c(cc(OCC(=O)NCc4ccncc4)c12)OC(C)(C)CC3,-1,16,+,3,-14,13
CCN(CC)CCNC(=O)c1cc2cc3ccc(OC)cc3nc2o1,-1,27,+,-24,-25,3
COC(=O)c1ccc(COc2ccc(/C=C(\C#N)c3nc4ccccc4[nH]3)cc2OC)o1,-1,32*,6,-9,-10,2
CC(=O)c1ccc(N2CCN(C(=O)CCCn3c(=S)[nH]c4cc5c(cc4c3=O)OCO5)CC2)cc1,0,35*,0,9,-34,.
O=C(NCc1cccnc1)O[C@H]1CC[C@@]23CCCN2C(=O)CCC[C@H]3C1,.,.,.,-8,.,.
COc1cccc(/C=C/C(=O)NNC(=O)CCN2CCN(Cc3ccccc3)CC2)c1,-2,-7,10,-4,-17,3
N#CCC[C@H]1CC[C@]2(CCCN(S(=O)(=O)c3ccccc3)C2)O1,.,.,.,-7,.,.
Cc1cc(C)c2c(N)c(C(=O)Nc3ccccc3Cl)sc2n1,.,6,33*,-2,.,-7
Cc1ccc(C2=NOC3(CC(=O)N(c4ccccc4)C3=O)C2)cc1 (stereo unspecified),0,10,1,5,-21,-6
CC(=O)OC12CCCN(C1)/C(=C/c1cccnc1)C2 (stereo unspecified),.,.,.,-7,.,.
SMILES,PfHsp40 rescue,GDH-TPI counter,Mtb FBA inh,PrPC surface inh,PrP 5UTR inh,BJeLR viability
CCOc1ccc2c(C)c(Cl)c(=O)oc2c1,1,12,+,-12,-19,3
Cc1cccc2c1-c1sc(C(=O)NCCCN3CCC(C)CC3)cc1CO2,0,16,+,-25,6,10
Cc1ccc(/C=C/C(=O)OCC(=O)N(C)c2c(N)n(Cc3ccccc3)c(=O)[nH]c2=O)o1,.,38*,-7,-11,.,.
CCc1cccc2c(C(=O)COC(=O)c3ccc([N+](=O)[O-])s3)c[nH]c12,37*,13,2,-30,-12,-9
CCCCN(C)S(=O)(=O)c1cc2c(cc1Br)CCN2C(=O)C1CC1,123*,4,0,-6,-26,.
CN(C)c1ccc(C=c2c3ccccc3n3c2cc(-c2ccc(Cl)cc2)[n+]3C)cc1,219*,23,-6,3,-30,.
COc1ccc(CN2CCN(c3cc(C)nc4c5c(C)cc(C)nc5nn34)CC2)cc1F,-1,5,125*,4,-42,-4
CNc1oc(/C=C/c2ccccc2)nc1C#N,1,38*,+,-7,-105,-2
C/C(=N\Nc1nccnc1Cl)c1ccc(Cl)c(Cl)c1,-1,41*,-2,3,-19,-2
NS(=O)(=O)c1ccc(-c2ccc(/C=N/NC(=O)c3ccc([N+](=O)[O-])cc3)o2)cc1,-2,62*,5,0,-17,-16
CCCOC(=O)CC1C(=O)NCCN1Cc1cc(OC)cc(OC)c1 (stereo unspecified),40*,-4,-6,-6,-4,-11
O=C(/C=C/c1cccc([N+](=O)[O-])c1)c1ccc([N+](=O)[O-])o1,0,41*,4,-11,16,-25
Cc1c(OCC(=O)OC(C)C)ccc2c3c(c(=O)oc12)CCC3,-1,17,12,4,-20,-5
N#Cc1nc(-c2ccc(OCc3ccccc3)cc2)oc1N1CCC(C(N)=O)CC1,-1,10,24,0,-2,6
COc1cccc(CN(C)C(=S)Nc2ccc(C)c(C)c2)c1,2,7,-1,5,-4,-4
C[C@H](NC(=O)c1ccco1)C(=O)Nc1nc(-c2ccccn2)cs1,-1,-10,-1,4,-8,.
CC[n+]1c(/C=C/Nc2ccccc2)oc2ccc(OC)cc21,1,3,8,-5,-17,2
Cc1cccc(-c2ccc(C=Nc3c(C)n(C)n(-c4ccccc4)c3=O)o2)c1,0,37*,3,3,-24,.
COc1ccc(CN2CCC(CNC(=O)Nc3ccc(Cl)cc3)CC2)cc1,.,.,.,-10,.,.
COc1ccc(/C(N)=N/OC(=O)C2CCC(=O)N2S(=O)(=O)c2ccc(C)cc2)cc1OC (stereo unspecified),-1,-1,5,-2,-12,3
COc1ccc(NC(=O)N[C@H]2CC[C@@H](CC(=O)NC3CCC3)O[C@@H]2CO)cc1,.,.,.,-1,.,.
O=C(CSc1nnc(-c2cccnc2)n1-c1ccccc1)Nc1cccc2ccccc12,.,.,.,6,.,.
O=C(CSc1nnc(-c2cccnc2)n1Cc1ccco1)Nc1cc(Cl)ccc1F,.,.,.,9,.,.
CCc1ccc(OCc2n[nH]c(=S)n2C(C)CCCC(C)C)cc1 (stereo unspecified),57*,3,-1,10,-55,7
